From the supplement of paper PMC11732987, “Enantioselective OTUD7B fragment discovery through chemoproteomics screening and high-throughput optimisation” (Communications Chemistry, 2025) come the findings set out here.

Common to all, as to assay: log2 ratio of Biotin-Ahx-Ub-VS probe labelling (fragment/DMSO); higher = less target engagement (more negative = stronger competition), active = hit call of the paper (q ≤ 0.05, log2 ratio ≤ -1)
What all share (conditions): compound concentration: 200 uM; treatment time: 3 h

For one experiment, the target named is T1, USP42 (UniProt Q9H9J4).
T1 sequence (whole entry): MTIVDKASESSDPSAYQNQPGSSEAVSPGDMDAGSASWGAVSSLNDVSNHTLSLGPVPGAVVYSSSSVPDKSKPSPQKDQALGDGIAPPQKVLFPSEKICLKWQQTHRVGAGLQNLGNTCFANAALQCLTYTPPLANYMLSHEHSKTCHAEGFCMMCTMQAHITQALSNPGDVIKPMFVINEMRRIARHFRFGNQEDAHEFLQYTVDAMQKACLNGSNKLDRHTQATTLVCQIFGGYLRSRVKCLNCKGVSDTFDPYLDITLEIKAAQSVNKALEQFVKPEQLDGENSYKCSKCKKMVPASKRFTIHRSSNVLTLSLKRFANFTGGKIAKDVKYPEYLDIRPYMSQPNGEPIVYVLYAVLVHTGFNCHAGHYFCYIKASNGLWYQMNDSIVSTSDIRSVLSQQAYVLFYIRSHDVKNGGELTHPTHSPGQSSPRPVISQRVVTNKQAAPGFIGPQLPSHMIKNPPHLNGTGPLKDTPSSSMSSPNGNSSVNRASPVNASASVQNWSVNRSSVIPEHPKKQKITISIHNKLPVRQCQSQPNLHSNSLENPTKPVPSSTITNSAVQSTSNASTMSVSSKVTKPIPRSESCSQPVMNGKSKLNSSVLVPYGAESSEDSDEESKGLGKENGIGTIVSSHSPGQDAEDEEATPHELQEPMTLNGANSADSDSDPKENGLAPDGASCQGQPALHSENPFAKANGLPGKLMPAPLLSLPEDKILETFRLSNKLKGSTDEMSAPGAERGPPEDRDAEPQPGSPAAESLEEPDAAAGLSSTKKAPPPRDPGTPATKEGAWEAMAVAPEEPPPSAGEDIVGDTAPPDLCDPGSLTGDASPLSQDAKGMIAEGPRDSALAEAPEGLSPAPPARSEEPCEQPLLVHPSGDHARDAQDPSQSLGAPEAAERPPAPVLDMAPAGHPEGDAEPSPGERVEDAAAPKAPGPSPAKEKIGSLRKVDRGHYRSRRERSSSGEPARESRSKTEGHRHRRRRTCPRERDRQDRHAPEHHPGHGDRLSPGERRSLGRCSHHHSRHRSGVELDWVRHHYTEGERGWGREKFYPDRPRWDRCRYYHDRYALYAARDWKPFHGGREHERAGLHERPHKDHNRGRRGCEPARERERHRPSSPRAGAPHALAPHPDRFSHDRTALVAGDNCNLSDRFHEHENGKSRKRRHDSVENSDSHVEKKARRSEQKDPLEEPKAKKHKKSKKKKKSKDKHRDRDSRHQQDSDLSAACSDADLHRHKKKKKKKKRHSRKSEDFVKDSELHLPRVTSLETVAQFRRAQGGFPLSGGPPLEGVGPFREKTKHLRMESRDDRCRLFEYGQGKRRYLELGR
Put shortly: (§1)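 Each value is an average log2 ratio of fragment to vehicle, tested by unpaired t-test. The underlying Spectronaut label-free quantities were global-median-normalised, and only proteins with ≥2 unique peptides were included. Triplicate HEK293T lysate samples (495 µg) were exposed to fragment at 200 µM or vehicle for 3 h, then to Biotin-Ahx-Ub-VS at 0.5 µM final for 1 h, before NeutrAvidin enrichment of labelled DUBs, LysC and trypsin digestion, and diaPASEF LC-MS/MS.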

A further experiment concerns the target USP46 (UniProt P62068). Put shortly:
as §1

A further experiment has as its target T2, USP47 (UniProt Q96K76).
T2 sequence (whole entry): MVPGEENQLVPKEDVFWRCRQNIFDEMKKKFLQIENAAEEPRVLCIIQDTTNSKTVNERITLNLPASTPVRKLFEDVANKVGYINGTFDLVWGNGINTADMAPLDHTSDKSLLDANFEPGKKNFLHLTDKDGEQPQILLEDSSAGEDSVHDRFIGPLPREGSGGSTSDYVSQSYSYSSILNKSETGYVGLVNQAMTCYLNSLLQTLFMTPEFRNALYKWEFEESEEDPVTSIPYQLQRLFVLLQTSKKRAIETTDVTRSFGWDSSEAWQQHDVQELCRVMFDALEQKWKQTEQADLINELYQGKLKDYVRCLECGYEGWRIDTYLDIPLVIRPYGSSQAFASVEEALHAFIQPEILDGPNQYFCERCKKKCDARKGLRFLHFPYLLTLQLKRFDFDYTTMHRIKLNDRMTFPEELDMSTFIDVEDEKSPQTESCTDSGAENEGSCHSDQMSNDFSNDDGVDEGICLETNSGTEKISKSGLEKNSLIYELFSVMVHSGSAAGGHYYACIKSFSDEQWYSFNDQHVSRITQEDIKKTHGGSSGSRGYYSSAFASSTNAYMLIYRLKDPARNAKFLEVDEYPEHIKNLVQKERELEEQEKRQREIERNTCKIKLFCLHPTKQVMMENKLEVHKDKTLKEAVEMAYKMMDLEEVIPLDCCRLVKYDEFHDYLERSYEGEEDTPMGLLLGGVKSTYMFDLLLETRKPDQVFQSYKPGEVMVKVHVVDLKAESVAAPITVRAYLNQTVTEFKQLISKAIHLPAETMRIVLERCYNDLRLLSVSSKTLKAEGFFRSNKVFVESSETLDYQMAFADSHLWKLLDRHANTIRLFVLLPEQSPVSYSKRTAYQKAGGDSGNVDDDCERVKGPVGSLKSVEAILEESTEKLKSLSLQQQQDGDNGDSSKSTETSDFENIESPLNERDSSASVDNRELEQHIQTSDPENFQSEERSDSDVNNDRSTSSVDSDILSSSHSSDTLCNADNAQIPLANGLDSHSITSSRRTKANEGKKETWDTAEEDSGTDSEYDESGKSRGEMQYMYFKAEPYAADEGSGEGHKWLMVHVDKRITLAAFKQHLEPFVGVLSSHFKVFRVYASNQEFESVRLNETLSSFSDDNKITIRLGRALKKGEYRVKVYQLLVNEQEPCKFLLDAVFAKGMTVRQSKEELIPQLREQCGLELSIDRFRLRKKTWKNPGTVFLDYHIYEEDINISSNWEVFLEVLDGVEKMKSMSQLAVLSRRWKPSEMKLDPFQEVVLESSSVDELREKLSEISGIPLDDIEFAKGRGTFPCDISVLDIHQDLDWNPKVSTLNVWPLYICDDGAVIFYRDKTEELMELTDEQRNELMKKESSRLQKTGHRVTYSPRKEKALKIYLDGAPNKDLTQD
Put shortly:
as §1

The next experiment concerns the target T3, USP48 (UniProt Q86UV5).
T3 sequence (whole entry): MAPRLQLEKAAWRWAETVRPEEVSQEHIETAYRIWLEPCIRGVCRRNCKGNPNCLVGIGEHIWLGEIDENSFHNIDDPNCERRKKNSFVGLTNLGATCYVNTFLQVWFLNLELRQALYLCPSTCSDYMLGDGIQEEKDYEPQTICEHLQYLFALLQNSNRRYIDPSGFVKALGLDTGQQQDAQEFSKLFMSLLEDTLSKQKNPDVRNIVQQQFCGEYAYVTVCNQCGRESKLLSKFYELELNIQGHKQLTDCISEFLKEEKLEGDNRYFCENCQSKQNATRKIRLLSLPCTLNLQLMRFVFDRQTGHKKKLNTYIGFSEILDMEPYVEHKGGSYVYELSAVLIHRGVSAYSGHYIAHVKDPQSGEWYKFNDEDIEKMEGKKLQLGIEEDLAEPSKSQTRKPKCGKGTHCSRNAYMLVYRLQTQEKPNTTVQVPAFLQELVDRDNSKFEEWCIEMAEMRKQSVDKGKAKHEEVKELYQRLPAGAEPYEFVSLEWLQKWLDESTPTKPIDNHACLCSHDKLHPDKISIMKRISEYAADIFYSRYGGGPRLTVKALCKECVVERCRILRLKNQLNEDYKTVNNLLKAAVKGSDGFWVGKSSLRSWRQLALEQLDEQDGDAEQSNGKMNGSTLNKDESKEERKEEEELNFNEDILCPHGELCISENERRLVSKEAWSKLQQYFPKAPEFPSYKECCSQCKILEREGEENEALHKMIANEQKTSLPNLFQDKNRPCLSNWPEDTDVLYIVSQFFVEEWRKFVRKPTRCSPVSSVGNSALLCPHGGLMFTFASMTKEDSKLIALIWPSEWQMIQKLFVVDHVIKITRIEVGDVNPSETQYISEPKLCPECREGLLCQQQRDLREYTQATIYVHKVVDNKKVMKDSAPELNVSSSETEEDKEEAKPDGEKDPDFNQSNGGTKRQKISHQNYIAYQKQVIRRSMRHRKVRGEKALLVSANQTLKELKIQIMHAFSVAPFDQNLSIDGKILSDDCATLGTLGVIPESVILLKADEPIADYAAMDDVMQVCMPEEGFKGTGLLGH
Put shortly: as §1

The target of the next experiment is T4, USP5 (UniProt P45974).
T4 sequence (whole entry): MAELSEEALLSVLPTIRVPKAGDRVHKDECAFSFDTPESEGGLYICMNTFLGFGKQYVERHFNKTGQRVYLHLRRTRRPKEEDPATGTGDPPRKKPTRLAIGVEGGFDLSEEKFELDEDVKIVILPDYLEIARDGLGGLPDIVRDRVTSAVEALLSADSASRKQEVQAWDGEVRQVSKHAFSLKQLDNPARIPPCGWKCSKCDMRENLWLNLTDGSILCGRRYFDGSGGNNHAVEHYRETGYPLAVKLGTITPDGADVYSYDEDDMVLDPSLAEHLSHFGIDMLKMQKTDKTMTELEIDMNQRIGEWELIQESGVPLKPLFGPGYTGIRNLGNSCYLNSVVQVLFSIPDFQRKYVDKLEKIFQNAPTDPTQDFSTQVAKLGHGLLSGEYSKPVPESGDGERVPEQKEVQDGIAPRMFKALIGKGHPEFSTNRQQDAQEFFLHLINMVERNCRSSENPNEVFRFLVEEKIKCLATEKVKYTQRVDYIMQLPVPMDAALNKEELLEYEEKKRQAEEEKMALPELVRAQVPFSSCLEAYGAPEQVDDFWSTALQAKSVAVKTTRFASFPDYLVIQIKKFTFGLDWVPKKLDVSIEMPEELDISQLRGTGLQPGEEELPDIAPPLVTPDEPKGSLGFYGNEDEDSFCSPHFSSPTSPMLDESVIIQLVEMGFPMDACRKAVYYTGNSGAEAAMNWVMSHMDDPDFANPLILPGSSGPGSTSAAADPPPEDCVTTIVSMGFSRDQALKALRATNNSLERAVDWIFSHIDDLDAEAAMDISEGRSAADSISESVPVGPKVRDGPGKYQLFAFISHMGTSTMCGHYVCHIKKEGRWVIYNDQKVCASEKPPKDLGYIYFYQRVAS
Put shortly:
as §1

The target of another experiment is USP54 (UniProt Q70EL1). Put shortly:
as §1

The target of another experiment is USP7 (UniProt Q93009). Put shortly: as §1
Another experiment concerns the target T5, USP8 (UniProt P40818).
T5 sequence (whole entry): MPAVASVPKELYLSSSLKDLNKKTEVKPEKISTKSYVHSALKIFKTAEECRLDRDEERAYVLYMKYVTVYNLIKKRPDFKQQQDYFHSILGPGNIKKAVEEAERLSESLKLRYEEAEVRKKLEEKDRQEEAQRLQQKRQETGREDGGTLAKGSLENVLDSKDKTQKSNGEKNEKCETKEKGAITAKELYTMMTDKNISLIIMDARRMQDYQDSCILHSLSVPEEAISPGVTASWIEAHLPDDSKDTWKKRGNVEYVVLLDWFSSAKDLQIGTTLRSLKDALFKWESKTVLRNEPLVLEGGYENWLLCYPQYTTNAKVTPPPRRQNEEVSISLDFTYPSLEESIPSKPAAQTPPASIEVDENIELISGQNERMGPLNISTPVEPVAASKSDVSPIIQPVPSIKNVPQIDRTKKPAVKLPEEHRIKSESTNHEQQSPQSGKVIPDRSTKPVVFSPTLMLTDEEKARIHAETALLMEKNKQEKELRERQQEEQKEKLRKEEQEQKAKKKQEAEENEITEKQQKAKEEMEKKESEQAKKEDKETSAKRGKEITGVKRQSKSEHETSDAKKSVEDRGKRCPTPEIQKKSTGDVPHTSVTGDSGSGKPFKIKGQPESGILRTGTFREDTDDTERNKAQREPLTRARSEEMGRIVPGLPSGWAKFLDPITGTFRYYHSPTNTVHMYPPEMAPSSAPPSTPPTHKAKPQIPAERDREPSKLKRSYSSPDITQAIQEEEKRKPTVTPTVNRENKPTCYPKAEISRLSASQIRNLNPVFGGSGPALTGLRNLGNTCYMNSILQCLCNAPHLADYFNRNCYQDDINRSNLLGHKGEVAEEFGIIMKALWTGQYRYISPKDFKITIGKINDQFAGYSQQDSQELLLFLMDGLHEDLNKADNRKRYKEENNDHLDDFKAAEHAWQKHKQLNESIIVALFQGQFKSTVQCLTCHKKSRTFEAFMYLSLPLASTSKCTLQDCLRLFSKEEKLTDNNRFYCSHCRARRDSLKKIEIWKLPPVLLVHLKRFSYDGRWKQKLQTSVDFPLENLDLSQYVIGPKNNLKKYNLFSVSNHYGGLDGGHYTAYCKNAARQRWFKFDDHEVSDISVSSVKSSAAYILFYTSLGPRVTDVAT
Put shortly:
as §1

For another experiment, the target named is USP9X (UniProt Q93008). Put shortly:
as §1

The target in another experiment is UniProt O00487. Put shortly:
as §1

A number with no mark means an inactive call.

Chain of USP54 (Q70EL1 whole entry): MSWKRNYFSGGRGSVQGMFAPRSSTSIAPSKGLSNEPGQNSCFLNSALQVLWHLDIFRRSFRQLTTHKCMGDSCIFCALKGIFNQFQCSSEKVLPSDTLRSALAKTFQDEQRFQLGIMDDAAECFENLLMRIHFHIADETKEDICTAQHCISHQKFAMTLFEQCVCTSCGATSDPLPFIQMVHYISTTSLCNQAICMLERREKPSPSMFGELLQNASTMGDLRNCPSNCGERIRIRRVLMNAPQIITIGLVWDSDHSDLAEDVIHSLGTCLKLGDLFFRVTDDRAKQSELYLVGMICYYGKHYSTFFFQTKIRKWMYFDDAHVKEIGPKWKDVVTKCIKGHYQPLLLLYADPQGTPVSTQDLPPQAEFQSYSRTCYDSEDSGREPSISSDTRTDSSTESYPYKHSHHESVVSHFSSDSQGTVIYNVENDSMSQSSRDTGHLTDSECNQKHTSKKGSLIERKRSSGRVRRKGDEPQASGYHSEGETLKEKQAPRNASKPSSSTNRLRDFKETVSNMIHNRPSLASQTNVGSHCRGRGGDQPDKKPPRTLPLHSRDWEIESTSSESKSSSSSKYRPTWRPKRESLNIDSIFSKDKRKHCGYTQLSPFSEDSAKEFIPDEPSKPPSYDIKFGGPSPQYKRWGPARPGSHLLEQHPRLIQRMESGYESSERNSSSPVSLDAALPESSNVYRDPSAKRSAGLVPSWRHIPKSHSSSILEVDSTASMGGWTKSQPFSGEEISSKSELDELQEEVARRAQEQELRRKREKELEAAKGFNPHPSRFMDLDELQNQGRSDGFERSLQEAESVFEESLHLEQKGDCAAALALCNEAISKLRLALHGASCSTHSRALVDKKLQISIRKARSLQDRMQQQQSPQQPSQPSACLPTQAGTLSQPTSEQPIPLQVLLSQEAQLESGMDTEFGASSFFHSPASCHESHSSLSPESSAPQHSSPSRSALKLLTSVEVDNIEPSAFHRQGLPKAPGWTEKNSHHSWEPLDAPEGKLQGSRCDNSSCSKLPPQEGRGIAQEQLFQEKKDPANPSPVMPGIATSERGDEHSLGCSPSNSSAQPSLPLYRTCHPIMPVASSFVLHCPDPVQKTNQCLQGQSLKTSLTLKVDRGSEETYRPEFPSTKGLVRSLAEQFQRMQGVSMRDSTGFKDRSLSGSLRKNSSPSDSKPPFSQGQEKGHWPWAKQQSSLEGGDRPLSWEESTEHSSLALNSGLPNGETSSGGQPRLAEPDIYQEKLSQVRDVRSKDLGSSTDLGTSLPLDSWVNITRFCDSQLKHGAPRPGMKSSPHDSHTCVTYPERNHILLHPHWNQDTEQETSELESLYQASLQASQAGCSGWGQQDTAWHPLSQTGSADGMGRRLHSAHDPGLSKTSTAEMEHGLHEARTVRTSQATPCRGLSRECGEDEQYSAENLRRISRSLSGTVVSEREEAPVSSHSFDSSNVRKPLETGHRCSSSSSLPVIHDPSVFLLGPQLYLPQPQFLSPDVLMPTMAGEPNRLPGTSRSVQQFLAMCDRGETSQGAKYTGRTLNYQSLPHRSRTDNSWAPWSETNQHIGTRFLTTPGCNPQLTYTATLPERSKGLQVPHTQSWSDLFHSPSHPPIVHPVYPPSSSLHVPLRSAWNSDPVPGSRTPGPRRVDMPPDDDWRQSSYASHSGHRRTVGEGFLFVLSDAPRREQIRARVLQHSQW
Chain of USP7 (Q93009 whole entry, looked up): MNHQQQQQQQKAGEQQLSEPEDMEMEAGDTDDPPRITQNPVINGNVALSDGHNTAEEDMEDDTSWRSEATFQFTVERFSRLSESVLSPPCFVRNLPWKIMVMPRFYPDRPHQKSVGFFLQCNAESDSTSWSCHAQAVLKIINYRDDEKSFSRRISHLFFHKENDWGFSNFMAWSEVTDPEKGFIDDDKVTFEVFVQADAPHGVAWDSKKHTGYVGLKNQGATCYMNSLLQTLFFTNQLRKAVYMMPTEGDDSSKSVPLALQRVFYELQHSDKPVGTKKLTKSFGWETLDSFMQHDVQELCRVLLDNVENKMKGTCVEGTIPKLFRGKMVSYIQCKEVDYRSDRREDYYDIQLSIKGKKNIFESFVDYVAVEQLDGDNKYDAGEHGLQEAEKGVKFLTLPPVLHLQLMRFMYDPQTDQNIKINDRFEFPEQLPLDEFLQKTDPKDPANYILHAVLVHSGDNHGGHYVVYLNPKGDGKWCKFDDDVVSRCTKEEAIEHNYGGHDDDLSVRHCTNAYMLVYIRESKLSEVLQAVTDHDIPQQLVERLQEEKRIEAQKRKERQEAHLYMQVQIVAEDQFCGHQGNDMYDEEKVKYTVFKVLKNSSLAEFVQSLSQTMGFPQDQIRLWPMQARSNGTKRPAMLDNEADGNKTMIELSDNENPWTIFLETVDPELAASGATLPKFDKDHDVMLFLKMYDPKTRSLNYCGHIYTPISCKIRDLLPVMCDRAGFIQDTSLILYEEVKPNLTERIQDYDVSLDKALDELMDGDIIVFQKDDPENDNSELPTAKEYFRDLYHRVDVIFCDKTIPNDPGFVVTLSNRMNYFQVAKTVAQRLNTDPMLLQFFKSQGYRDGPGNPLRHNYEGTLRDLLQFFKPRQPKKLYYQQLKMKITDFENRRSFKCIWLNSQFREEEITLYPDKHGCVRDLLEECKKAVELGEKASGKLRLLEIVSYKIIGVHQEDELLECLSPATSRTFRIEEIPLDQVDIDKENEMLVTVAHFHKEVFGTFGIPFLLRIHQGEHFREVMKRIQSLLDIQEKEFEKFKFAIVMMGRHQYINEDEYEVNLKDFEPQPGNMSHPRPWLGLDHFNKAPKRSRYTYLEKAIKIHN
Chain of USP46 (P62068 whole entry): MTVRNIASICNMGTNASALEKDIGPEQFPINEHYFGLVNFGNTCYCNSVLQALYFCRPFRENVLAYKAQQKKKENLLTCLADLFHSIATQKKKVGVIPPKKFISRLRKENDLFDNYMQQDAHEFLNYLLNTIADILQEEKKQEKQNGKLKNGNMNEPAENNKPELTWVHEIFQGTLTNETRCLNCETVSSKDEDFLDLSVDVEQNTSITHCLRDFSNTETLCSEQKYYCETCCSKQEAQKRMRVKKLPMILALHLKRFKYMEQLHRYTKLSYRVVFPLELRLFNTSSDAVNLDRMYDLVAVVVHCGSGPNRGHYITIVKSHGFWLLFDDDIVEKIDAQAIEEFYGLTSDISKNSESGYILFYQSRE
Chain of UniProt O00487 (O00487 whole entry): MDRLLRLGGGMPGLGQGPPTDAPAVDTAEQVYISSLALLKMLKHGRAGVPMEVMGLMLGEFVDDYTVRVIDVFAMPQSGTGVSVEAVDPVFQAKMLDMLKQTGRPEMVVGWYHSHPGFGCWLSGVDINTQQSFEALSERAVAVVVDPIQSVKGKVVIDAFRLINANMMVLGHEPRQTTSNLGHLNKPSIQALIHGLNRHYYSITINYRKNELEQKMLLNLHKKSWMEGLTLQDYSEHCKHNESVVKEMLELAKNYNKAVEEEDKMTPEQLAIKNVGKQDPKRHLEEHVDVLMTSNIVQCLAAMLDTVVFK

Consider `O=C(CCl)NCc1noc(C2CC2)n1`, for which the “log2 ratio of Biotin-Ahx-Ub-VS probe labelling” value (“log2 ratio” for short) was -0.112 in the experiment with USP42; -0.0864 with USP46; -0.0714 with USP47; -0.135 in the experiment with USP48; -0.183 with USP5; 1.02 with USP54. Further, the “log2 ratio” value with USP7 is -0.262; in the experiment with USP8 it was -0.421; in the experiment with USP9X, -0.268; with UniProt O00487 it was -0.16.
As for `Cl.O=C(CCl)N1CC(c2ccc(Br)cn2)C1`, the “log2 ratio” value with USP42 was 0.0546; with USP46, -0.129; with USP47, -0.944; with USP48, -0.383; in the experiment with USP5, 0.197; in the experiment with USP54, 0.556. Besides, the “log2 ratio” value in the experiment with USP7 was -1.29 (active); with USP8, -0.318; with USP9X, -0.297; with UniProt O00487, -0.285.
